Results taken from PubChem BioAssay (NCATS).
Where “and” joins values, the source holds several entries; their conditions need not be identical. Equal values may be shown once. Records with an inconclusive call do not appear. Calls of active or inactive are those of the source. Unless noted, calls come from the whole dose curve; as a rule, active = well fitted curve in the direction sought with a large enough effect; inconclusive = small, poorly fitted or top-dose-only effect, or another doubt; inactive = no such curve, though single readings can be large; an effect the other way counts as inactive or inconclusive.

Experiments:
NIH3T3 = experiment: qHTS assay to identify novel small-molecules to repurpose for Merkel cell carcinoma treatment (AID 1296009); conditions: MCC and control cell lines, CellTiter-Glo viability, 72 h; at 44.8 µM (top of the series) unless noted; note: nearly all actives have a fitted effect of over 60% in size
Outline: (§1)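 Viability readout: ATP luminescence (CellTiter-Glo) after 72 hr drug exposure at 37 degree celsius. Dose-response format was 8 points for NPC and 11 points for MIPE; data normalized to in-plate controls.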

UISO = experiment: as above; conditions: MCC and control cell lines, CellTiter-Glo viability, 72 h; series mostly up to 46 µM
Outline: as §1

WaGa = experiment: as above; conditions: MCC and control cell lines, CellTiter-Glo viability, 72 h; series mostly up to 46 µM
Outline: as §1

C33A = experiment: Primary qHTS to identify gynecologic anti-cancer compounds using libraries of approved drugs and bioactive compounds (AID 1345084); conditions: Gynecologic cancer cell panel viability, ATPlite luminescence, 48 h; series mostly up to 57.5 µM; note: % is set by controls: 0 for no effect and ±100 for the full control effect; nearly all actives have a fitted effect of over 55% in size
Outline: (§2)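 Measured: luminescence after ATPlite addition (15 min, RT). Exposure: 48 h, 37 C, 5% CO2.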

CAOV3 = experiment: as above; conditions: Gynecologic cancer cell panel viability, ATPlite luminescence, 48 h; series mostly up to 57.5 µM
Outline: as §2

CASKI = experiment: as above; conditions: Gynecologic cancer cell panel viability, ATPlite luminescence, 48 h; series mostly up to 57.5 µM
Outline: as §2

Es-2 = experiment: as above; conditions: Gynecologic cancer cell panel viability, ATPlite luminescence, 48 h; series mostly up to 57.5 µM
Outline: as §2

HeLa = experiment: as above; conditions: Gynecologic cancer cell panel viability, ATPlite luminescence, 48 h; series mostly up to 57.5 µM
Outline: as §2

Hek293T = experiment: as above; conditions: Gynecologic cancer cell panel viability, ATPlite luminescence, 48 h, control line for the selectivity index; series mostly up to 57.5 µM
Outline: as §2

JEG-3 = experiment: as above; conditions: Gynecologic cancer cell panel viability, ATPlite luminescence, 48 h; series mostly up to 57.5 µM
Outline: as §2

OV90 = experiment: as above; conditions: Gynecologic cancer cell panel viability, ATPlite luminescence, 48 h; series mostly up to 57.5 µM
Outline: as §2

PA-1 = experiment: as above; conditions: Gynecologic cancer cell panel viability, ATPlite luminescence, 48 h; series mostly up to 57.5 µM
Outline: as §2

SKOV3 = experiment: as above; conditions: Gynecologic cancer cell panel viability, ATPlite luminescence, 48 h; series mostly up to 57.5 µM
Outline: as §2

Tov-21-G = experiment: as above; conditions: Gynecologic cancer cell panel viability, ATPlite luminescence, 48 h; series mostly up to 57.5 µM
Outline: as §2

Tov112D = experiment: as above; conditions: Gynecologic cancer cell panel viability, ATPlite luminescence, 48 h; series mostly up to 57.5 µM
Outline: as §2

[1] = Drug repurposing screens with cells derived from glioblastoma tumor samples (AID 1345199); conditions: GBM patient neurospheres viability, ATP luminescence, 48 h; note: % is set by controls: 0 for no effect and ±100 for the full control effect; nearly all actives have a fitted effect of over 40% in size
Outline: (§3)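 Primary testing used CD133+ neurospheres from four GBM patients, seven concentrations, 48 h exposure and ATP-based viability; confirmation added three slower-growing patient lines.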

astro = experiment: as above; conditions: viability, ATP luminescence, 48 h; series mostly up to 45.9 µM
Outline: as §3

[2] = molecular target: Nuclear receptor subfamily 1 group I member 2 (Rattus norvegicus) (UniProt Q9R1A7); experiment: qHTS assay for small molecule activators of the rat pregnane X receptor (rPXR) signaling pathway (AID 651751; call rule not given here; note: 0% is about no effect); conditions: rPXR reporter cells, luciferase (One-Glo), 24 h
[3] = qHTS assay for small molecule activators of the human pregnane X receptor (PXR) signaling pathway (AID 720659; call rule not given here; note: 0% is about no effect)
[4] = at 45.9 µM (top of the series), tumour line B
[5] = at 45.9 µM (top of the series), tumour line D
[6] = at 46.1 µM (top of the series), tumour line C
[7] = at 46 µM (top of the series), tumour line A
[8] = at 20 µM (top of the series), tumour line C
[9] = at 21.2 µM (top of the series), tumour line B
[10] = at 21.2 µM (top of the series), tumour line D
[11] = at 21.3 µM (top of the series), tumour line A

Nuclear receptor subfamily 1 group I member 2 (Rattus norvegicus), sequence (Q9R1A7 whole entry, looked up): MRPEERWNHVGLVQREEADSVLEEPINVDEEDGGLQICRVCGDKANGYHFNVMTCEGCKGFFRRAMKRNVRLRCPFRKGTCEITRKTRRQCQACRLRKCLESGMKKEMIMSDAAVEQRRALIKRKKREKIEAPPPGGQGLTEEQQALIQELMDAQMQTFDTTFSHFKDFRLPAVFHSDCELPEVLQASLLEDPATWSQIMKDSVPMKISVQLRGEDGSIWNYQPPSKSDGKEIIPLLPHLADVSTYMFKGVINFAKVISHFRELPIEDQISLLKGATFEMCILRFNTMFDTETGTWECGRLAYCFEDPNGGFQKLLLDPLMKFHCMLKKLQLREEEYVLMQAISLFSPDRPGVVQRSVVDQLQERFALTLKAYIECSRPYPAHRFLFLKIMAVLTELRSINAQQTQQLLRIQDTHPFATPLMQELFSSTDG

O=C(OOC(=O)c1ccccc1)c1ccccc1
inactive: outcome (NIH3T3) | outcome (UISO) | outcome (WaGa) | outcome (C33A) | outcome (CAOV3) | outcome (CASKI) | outcome (Es-2) | outcome (HeLa) | outcome (Hek293T) | outcome (JEG-3) | Potency (OV90) | outcome (PA-1) | outcome (SKOV3) | outcome (Tov-21-G) | outcome (Tov112D) | activity, negative = cell killing [1, 4] -7.59% | activity, negative = cell killing [1, 5] -7.12% | activity, negative = cell killing [1, 6] -4.84% | outcome (astro) | max response [2] -0.865% | outcome [3]

NNc1nnc(NN)c2ccccc12
inactive: outcome (NIH3T3) | outcome (UISO) | outcome (WaGa) | outcome (C33A) | outcome (CAOV3) | outcome (CASKI) | outcome (Es-2) | outcome (HeLa) | outcome (Hek293T) | outcome (JEG-3) | Potency (OV90) | outcome (PA-1) | outcome (SKOV3) | outcome (Tov-21-G) | outcome (Tov112D) | activity, negative = cell killing [1, 4] -9.47% | activity, negative = cell killing [1, 5] -12.6% | activity, negative = cell killing [1, 6] -17.6% | outcome (astro)

CC(=O)Oc1cccc(O)c1
inactive: outcome (NIH3T3) | outcome (UISO) | outcome (WaGa) | outcome (C33A) | outcome (CAOV3) | outcome (CASKI) | outcome (Es-2) | outcome (HeLa) | outcome (Hek293T) | outcome (JEG-3) | outcome (PA-1) | outcome (SKOV3) | outcome (Tov-21-G) | outcome (Tov112D) | activity, negative = cell killing [1, 4] -1.54% | activity, negative = cell killing [1, 5] -17.1% | activity, negative = cell killing [1, 7] -23.9% | activity, negative = cell killing [1, 6] -11% | outcome (astro)

OC(CCN1CCCC1)(c1ccccc1)C1CCCCC1 (stereo unspecified)
inactive: outcome (NIH3T3) | outcome (UISO) | outcome (WaGa) | outcome (C33A) | outcome (CAOV3) | outcome (CASKI) | outcome (Es-2) | outcome (HeLa) | outcome (Hek293T) | outcome (JEG-3) | outcome (PA-1) | outcome (SKOV3) | outcome (Tov-21-G) | outcome (Tov112D) | activity, negative = cell killing [1, 8] 3.06% | activity, negative = cell killing [1, 9] -6.65% | activity, negative = cell killing [1, 10] -11.6% | outcome (astro)

O=C(CN1CCNCC1)NC1CCCCC1
inactive: outcome (NIH3T3) inactive; activator | outcome (UISO) | outcome (WaGa) | outcome (C33A) | outcome (CAOV3) | outcome (CASKI) | outcome (Es-2) | outcome (HeLa) | outcome (Hek293T) | outcome (JEG-3) | Potency (OV90) | outcome (PA-1) | outcome (SKOV3) | outcome (Tov-21-G) | outcome (Tov112D) | activity, negative = cell killing [1, 4] -13.1% | activity, negative = cell killing [1, 5] -7.64% | activity, negative = cell killing [1, 6] -22.5% | outcome (astro)

CCCC(O)C(CC)CO (stereo unspecified)
inactive: outcome (NIH3T3) | outcome (UISO) | outcome (WaGa) | outcome (C33A) | outcome (CAOV3) | outcome (CASKI) | outcome (Es-2) | outcome (HeLa) | outcome (Hek293T) | outcome (JEG-3) | Potency (OV90) | outcome (SKOV3) | outcome (Tov-21-G) | outcome (Tov112D) | activity, negative = cell killing [1, 4] -12.1% | activity, negative = cell killing [1, 5] -1.2% | activity, negative = cell killing [1, 7] -19.9% | activity, negative = cell killing [1, 6] 1.39% | max response [2] 7.37% | outcome [3]

O=C(CCBr)N1CCN(C(=O)CCBr)CC1
inactive: outcome (NIH3T3) | outcome (UISO) | outcome (WaGa) | outcome (C33A) | outcome (CAOV3) | outcome (CASKI) | outcome (Es-2) | outcome (HeLa) | outcome (Hek293T) | outcome (JEG-3) | Potency (OV90) | outcome (PA-1) | outcome (Tov-21-G) | outcome (Tov112D) | activity, negative = cell killing [1, 4] -9.14% | activity, negative = cell killing [1, 5] -7.7% | activity, negative = cell killing [1, 6] -5.97%

O=c1[nH]c(=O)n([C@H]2C[C@H](O)[C@@H](CO)O2)cc1I
inactive: outcome (NIH3T3) | outcome (WaGa) | outcome (C33A) | outcome (CASKI) | outcome (Es-2) | outcome (HeLa) | outcome (Hek293T) | outcome (JEG-3) | Potency (OV90) | outcome (PA-1) | outcome (SKOV3) | outcome (Tov-21-G) | outcome (Tov112D) | activity, negative = cell killing [1, 8] -27.4% | activity, negative = cell killing [1, 9] -17% | activity, negative = cell killing [1, 11] -18.1%

O=C(O)CNC(=O)c1ccccc1I
inactive: outcome (NIH3T3) | outcome (UISO) | outcome (WaGa) | outcome (C33A) | outcome (CAOV3) | outcome (CASKI) | outcome (Es-2) | outcome (HeLa) | outcome (Hek293T) | outcome (JEG-3) | Potency (OV90) | outcome (PA-1) | outcome (Tov-21-G) | outcome (Tov112D) | activity, negative = cell killing [1, 4] -1.24% | activity, negative = cell killing [1, 5] 4.71% | activity, negative = cell killing [1, 7] -24.5% | activity, negative = cell killing [1, 6] -16.1% | outcome (astro)

O=C1c2ccccc2S(=O)(=O)N1CCCCN1CCN(c2ncccn2)CC1
inactive: outcome (NIH3T3) | outcome (UISO) | outcome (WaGa) | outcome (C33A) | outcome (CAOV3) | outcome (CASKI) | outcome (Es-2) | outcome (HeLa) | outcome (Hek293T) | outcome (JEG-3) | Potency (OV90) | outcome (PA-1) | outcome (SKOV3) | outcome (Tov-21-G) | outcome (Tov112D) | activity, negative = cell killing [1, 4] 1.94% | activity, negative = cell killing [1, 5] -19.1% | activity, negative = cell killing [1, 6] -25.2% | outcome (astro)

Cc1cc(C)nc(NS(=O)(=O)c2ccc(N)cc2)n1
inactive: outcome (NIH3T3) | outcome (UISO) | outcome (WaGa) | outcome (C33A) | outcome (CAOV3) | outcome (CASKI) | outcome (Es-2) | outcome (HeLa) | outcome (Hek293T) | outcome (JEG-3) | Potency (OV90) | outcome (PA-1) | outcome (SKOV3) | outcome (Tov-21-G) | outcome (Tov112D) | activity, negative = cell killing [1, 4] -8.37% | activity, negative = cell killing [1, 7] -19.9% | activity, negative = cell killing [1, 6] -16.8% | outcome (astro) | max response [2] 4.51% and 0.319%

CCCCCCCCCCCCCCCCCCO
inactive: outcome (NIH3T3) | outcome (UISO) | outcome (WaGa) | outcome (C33A) | outcome (CAOV3) | outcome (CASKI) | outcome (Es-2) | outcome (HeLa) | outcome (Hek293T) | outcome (JEG-3) | Potency (OV90) | outcome (SKOV3) | outcome (Tov-21-G) | outcome (Tov112D) | activity, negative = cell killing [1, 4] -13.2% | activity, negative = cell killing [1, 5] -6.74% | activity, negative = cell killing [1, 6] -1.06% | outcome (astro) | max response [2] 0.797% | outcome [3]

O=C(O)/C=C/c1ccc(Cn2ccnc2)cc1
inactive: outcome (NIH3T3) | outcome (UISO) | outcome (WaGa) | outcome (C33A) | outcome (CAOV3) | outcome (CASKI) | outcome (Es-2) | outcome (HeLa) | outcome (Hek293T) | outcome (JEG-3) | outcome (PA-1) | outcome (SKOV3) | outcome (Tov-21-G) | outcome (Tov112D) | activity, negative = cell killing [1, 8] 0.197% | activity, negative = cell killing [1, 9] -8.95% | activity, negative = cell killing [1, 10] -11.8% | activity, negative = cell killing [1, 11] -28.4% | outcome (astro)
